In PubChem BioAssay (EPA / NIEHS):
Where “and” joins values, the source holds several entries; their conditions need not be identical. Identical values can stand only once. Some compounds were tested as several samples or in several runs, with calls that do not always agree. Calls of active or inactive are those of the source. How the source made its calls: active means hit-call score of the fitted dose curve at least 0.9, where 1 is the maximum; inactive means score below 0.9.

Key:
[1] = read-out: Interleukin-1 alpha (IL1a), IL1A (gene 3552); test: BSK_KF3CT_IL1a: BioMAP Diversity Plus: KF3CT Assay for Interleukin-1 alpha (IL1a) Biomarker Activity (AID 2283070); conditions: primary human keratinocytes with fibroblasts; actives raise or lower the signal
In short: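 Primary human keratinocyte plus foreskin fibroblast co-culture, dosed and measured at 24 h in 96-well plates. IL-1a level quantified by ELISA; bidirectional fit relative to DMSO.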

[2] = read-out: TIMP metallopeptidase inhibitor 2 (TIMP2), TIMP2 (gene 7077); test: BSK_KF3CT_TIMP2: BioMAP Diversity Plus: KF3CT Assay for TIMP metallopeptidase inhibitor 2 (TIMP2) Biomarker Activity (AID 2283071); conditions: primary human keratinocytes with fibroblasts; actives raise or lower the signal
In short: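 Cells: human keratinocytes co-cultured with foreskin fibroblasts. Treat with chemical, 24 h. Measure TIMP-2 by ELISA; fit curves bidirectionally vs DMSO baseline.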

[3] = read-out: Transforming growth factor beta 1 (TGFb1), TGFB1 (gene 7040); test: BSK_KF3CT_TGFb1: BioMAP Diversity Plus: KF3CT Assay for Transforming growth factor beta 1 (TGFb1) Biomarker Activity (AID 2283072); conditions: primary human keratinocytes with fibroblasts; actives raise or lower the signal
In short: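 Primary human skin cells (keratinocytes, foreskin fibroblasts) were co-cultured, exposed to test chemical and sampled at 24 h. TGF-b1 levels were measured by ELISA and fitted bidirectionally relative to DMSO.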

[4] = read-out: C-C motif chemokine 2 (Homo sapiens) (UniProt P13500); test: BSK_KF3CT_MCP1: BioMAP Diversity Plus: KF3CT Assay for Monocyte Chemoattractant Protein 1 (MCP1/CCL2) Biomarker Activity (AID 2283073); conditions: primary human keratinocytes with fibroblasts; actives raise or lower the signal
In short: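 Human keratinocyte plus foreskin fibroblast primary co-culture exposed to chemical for 24 h. MCP-1 levels measured by ELISA. Bidirectional curve fitting relative to DMSO negative control as baseline.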

[5] = read-out: Matrix Metallopeptidase 9 (MMP9), MMP9 (gene 4318); test: BSK_KF3CT_MMP9: BioMAP Diversity Plus: KF3CT Assay for Matrix Metallopeptidase 9 (MMP9) Biomarker Activity (AID 2283074); conditions: primary human keratinocytes with fibroblasts; actives raise or lower the signal;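 on AC50: MMP9 protein level quantified by ELISA in the co-culture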
In short: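 Human keratinocyte and foreskin fibroblast co-culture exposed to chemicals for 24 h; MMP9 biomarker measured by ELISA, bidirectional fitting relative to DMSO; cytotoxicity tracked by SRB total protein staining in parallel cultures.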

[6] = read-out: urokinase plasminogen activator (uPA), PLAU (gene 5328); test: BSK_KF3CT_uPA: BioMAP Diversity Plus: KF3CT Assay for urokinase plasminogen activator (uPA) Biomarker Activity (AID 2283075); conditions: primary human keratinocytes with fibroblasts; actives raise or lower the signal
In short: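 Primary human keratinocyte/foreskin fibroblast co-culture exposed to chemical; uPA measured by ELISA at 24 h. Bidirectional fit versus DMSO, with parallel SRB total-protein staining for cytotoxicity.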

[7] = read-out: CD40, CD40 (gene 958); test: BSK_LPS_CD40: BioMAP Diversity Plus: LPS Assay for CD40 Biomarker Activity (AID 2283076); conditions: primary human HUVEC with PBMC; actives raise or lower the signal
In short: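 Primary human umbilical vein endothelial cells co-cultured with peripheral blood mononuclear cells, LPS-stimulated, were dosed with chemical and read 24 h later. CD40 levels were measured by ELISA and fitted bidirectionally against DMSO as negative control and baseline.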

[8] = read-out: E-selectin (Homo sapiens) (UniProt P16581); test: BSK_LPS_Eselectin: BioMAP Diversity Plus: LPS Assay for Eselectin Biomarker Activity (AID 2283077); conditions: primary human HUVEC with PBMC; actives raise or lower the signal
In short: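 Human umbilical vein endothelial cells co-cultured with peripheral blood mononuclear cells under LPS stimulation; E-selectin measured by ELISA 24 h after chemical dosing. Activity fitted bidirectionally against DMSO as negative control and baseline.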

[9] = read-out: Interleukin-8 (IL8), CXCL8 (gene 3576); test: BSK_LPS_IL8: BioMAP Diversity Plus: LPS Assay for Interleukin-8 (IL8) Biomarker Activity (AID 2283078); conditions: primary human HUVEC with PBMC; actives raise or lower the signal
In short: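 Human umbilical vein endothelial cells co-cultured with PBMC were stimulated with LPS; IL-8 levels were measured by ELISA 24 h after chemical dosing. Activity was fitted bidirectionally against DMSO as negative control and baseline.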

[10] = BSK_LPS_SRB: Viability Assessment in the BioMAP Diversity Plus: LPS Assay (AID 2283079); conditions: primary human HUVEC with PBMC;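 further: total protein by sulforhodamine B absorbance as a cytotoxicity measure; measured one day after compound addition; fitted in both directions against DMSO so loss or gain of signal counts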
In short: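 Human umbilical vein endothelial cells co-cultured with PBMC (LPS system) were dosed for 24 h. Total protein was stained with 0.1% sulforhodamine B after 10% TCA fixation, read at 560 nm, and fitted bidirectionally against DMSO baseline.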

Measured: AC50

Sequence of E-selectin (Homo sapiens) (P16581 whole entry, looked up): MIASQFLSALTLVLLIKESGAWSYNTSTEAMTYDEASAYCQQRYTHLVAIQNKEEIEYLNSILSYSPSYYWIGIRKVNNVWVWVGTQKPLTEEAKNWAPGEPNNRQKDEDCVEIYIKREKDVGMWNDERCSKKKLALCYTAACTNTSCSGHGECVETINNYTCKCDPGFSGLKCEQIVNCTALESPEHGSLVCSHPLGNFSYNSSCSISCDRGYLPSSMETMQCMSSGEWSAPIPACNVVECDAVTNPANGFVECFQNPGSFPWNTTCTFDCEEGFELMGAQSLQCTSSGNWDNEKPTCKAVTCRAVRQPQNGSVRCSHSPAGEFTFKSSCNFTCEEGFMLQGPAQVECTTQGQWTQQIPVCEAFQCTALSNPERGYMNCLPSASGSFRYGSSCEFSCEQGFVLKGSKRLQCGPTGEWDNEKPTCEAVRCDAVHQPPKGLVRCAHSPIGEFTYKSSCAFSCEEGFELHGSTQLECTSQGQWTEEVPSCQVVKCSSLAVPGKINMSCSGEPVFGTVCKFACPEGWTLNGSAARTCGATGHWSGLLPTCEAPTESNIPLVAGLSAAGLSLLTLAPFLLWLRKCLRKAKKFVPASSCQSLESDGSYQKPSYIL

Oc1ccc(Nc2ccccc2)cc1
active: [1] 5.84 µM | [3] 20 µM | [7] 20 µM
inactive: [2] | [4] | [5] | [6] | [8] | [9] | [10]

FC(F)(F)C(F)(F)C(F)(F)C(F)(F)C(F)(F)C(F)(F)C(F)(F)I
active: [5] 0.244 µM
inactive: [1] | [2] | [4] | [5] | [6] | [7] | [8] | [9]

O=C(O)C=C(C(F)(F)F)C(F)(F)F
active: [5] 8.2 µM | [7] 19.6 µM
inactive: [1] | [2] | [4] | [5] | [6] | [7] | [9]

CO[Si](OC)(c1ccccc1)c1ccccc1
inactive: [1] | [7] | [8] | [9] | [10]
active: [2] 30.9 µM | [3] 30.1 µM | [4] 31.6 µM | [5] 31.3 µM | [6] 28.9 µM

OCC(F)(F)C(F)(F)C(F)(F)F
inactive: [1] | [2] | [4] | [5] | [6] | [7] | [8] | [9]

O=C(O)C(F)(F)C(F)(F)C(F)(F)C(F)(F)C(F)(F)C(F)(F)C(F)(F)C(F)(F)C(F)(F)C(F)F
inactive: [2] | [9]
active: [1] 48.7 µM and 46.1 µM | [2] 42.2 µM | [4] 30 µM and 11.4 µM | [5] 16.2 µM and 12.5 µM | [6] 47.5 µM and 54.1 µM | [7] 24.9 µM and 41.6 µM | [9] 55 µM | [10] 46.9 µM and 55 µM

CCCCCCC(C)OC(=O)CCCCC(=O)OC(C)CCCCCC (stereo unspecified)
inactive: [1] | [2] | [3] | [4] | [5] | [6] | [7] | [8] | [9] | [10]

CCCCNc1ccccc1
inactive: [1] | [2] | [3] | [4] | [5] | [6] | [7] | [8] | [9] | [10]

FC(F)(F)C(F)(F)C(F)(F)C(F)(F)C(F)(F)C(F)(F)C(F)(F)Br
inactive: [1] | [2] | [4] | [5] | [6] | [7] | [8] | [9]

O=C(CC(=O)C(F)(F)C(F)(F)F)C(F)(F)F
inactive: [1] | [2] | [4] | [5] | [6] | [7] | [8] | [9]

CC(CCl)OP(=O)(OC(C)CCl)OC(C)CCl (stereo unspecified)
inactive: [1] | [2] | [3] | [4] | [5] | [6] | [7] | [9]

CS(C)(=O)=O
inactive: [1] | [2] | [3] | [4] | [5] | [6] | [7] | [9] | [10]

Cc1ccc(S(=O)(=O)OCC(F)(F)C(F)(F)C(F)(F)C(F)(F)C(F)(F)C(F)F)cc1
inactive: [1] | [2] | [4] | [5] | [6] | [7] | [9]
active: [5] 10.8 µM | [7] 30 µM

O=P(O)(O)OCCC(F)(F)C(F)(F)C(F)(F)C(F)(F)C(F)(F)C(F)(F)F
active: [7] 0.823 µM
inactive: [1] | [2] | [4] | [5] | [6] | [7] | [8] | [9] | [10]

O=C(O)C(F)(OC(F)(F)C(F)(OC(F)(F)C(F)(OC(F)(F)C(F)(F)C(F)(F)F)C(F)(F)F)C(F)(F)F)C(F)(F)F (stereo unspecified)
inactive: [1] | [2] | [4] | [5] | [6] | [7] | [8] | [9]

Nc1ccc([N+](=O)[O-])cc1O
inactive: [1] | [2] | [3] | [4] | [5] | [6] | [7] | [8] | [9] | [10]
